Screening results from PubChem BioAssay.
aSyn yeast inh – rescues yeast growth from alpha-synuclein toxicity; AID 652106; Yeast expressing alpha-synuclein, growth rescue, BacTiter-Glo, 24 h; Potency, µM (titrated, usually from 46.1 µM), without a hit: at the top dose growth rescue (activation), usual class: activators; 370,000 tested, 0.14% active; note: potency is the fitted concentration of half-maximal effect; % of control where 0% means no effect; nearly all actives have a fitted effect of over 65% in size
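Screening used galactose-induced yeast with toxic alpha-synuclein levels, exposed to compound for 24 hr at 30 deg C. Cell growth, read with BacTiter-Glo luminescence, gave the measured signal.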
TDP-43 yeast inh – TDP-43 toxicity inhibition in yeast | TDP-43 expressing yeast growth rescue, BacTiter-Glo, 24 h | Potency, µM (titrated, usually from 46.1 µM), without a hit: at the top dose growth rescue (activation), actives largely listed as activators | 410,000 tested, 1.8% active; note: potency is the fitted concentration of half-maximal effect; % of control where 0% means no effect; nearly all actives have a fitted effect of over 50% in size
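Luminescence from BacTiter-Glo reports growth of TDP-43-expressing yeast after 24 hr at 30 deg C with compound. Cells were raffinose-pregrown to mid-log, then seeded in galactose medium at OD600=0.02.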
LDHA inh – inhibitors of human lactate dehydrogenase A; purified LDHA, NADH/diaphorase-resazurin fluorescence; active compounds read low; activity change, % (values are at about 110 or 230 µM); 480,000 tested, 0.15% active; in the data active = activity change below about -30%; inconclusive = mostly about -25% to -30%;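 note: plate controls were DMSO wells for no effect and wells without enzyme for full effect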
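Resorufin fluorescence (ex540/em590), read at 0 and 20 min after diaphorase/resazurin addition, reports the NADH left after a 5 min room-temperature reaction of 2 nM human LDH5 with 0.06 mM NADH and 0.2 mM pyruvate.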
Abeta yeast res – A-beta toxicity reversal in yeast | 410,000 tested, 0.063% active | AID 1347071 | Potency, µM (top dose mostly 46.1 µM), usual class: activators | yeast expressing A-beta42, growth rescue, OD600, 48 h; response scale: 0% DMSO, 100% iron-clioquinol control; note: potency is the fitted concentration of half-maximal effect; nearly all actives have a fitted effect of over 55% in size
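Yeast A-beta toxicity model in growth medium with pinned compounds, 48 h at 30 C; growth read as absorbance at 600 nm. Normalized to FeCl3/clioquinol equimolar mix (positive) and DMSO (negative).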
FUS yeast rescue – rescues growth of FUS-expressing yeast | S. cerevisiae FUS-expressing, growth rescue, OD600, 24 h | Potency, µM (titrated, usually from 76.6 µM), hits mostly activators | 390,000 tested, 0.24% active | AID 1347120;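 note: potency is the fitted concentration of half-maximal effect; plate controls were DMSO vehicle for no effect and reference control for full effect; nearly all actives have a fitted effect of over 55% in size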
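Cultures pregrown in 2.5% raffinose medium are shifted to minimal medium containing 2% galactose to express toxic FUS. Compounds are tested at several concentrations. After 24hr at 30C, growth is quantified at 600 nm absorbance.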
IDH1 R132H inh – human IDH1 R132H inhibition; O75874; IDH1-R132H enzyme, NADPH consumption, diaphorase/resazurin fluorescence; Potency, µM (series often up to 76.6 µM), inactives show at the highest dose activity change, negative = inhibition, hits mostly inhibitors; 390,000 tested, 0.093% active; AID 602179; note: potency is the fitted concentration of half-maximal effect; % is set by controls: 0 for no effect and ±100 for the full control effect; nearly all actives have a fitted effect of over 65% in size
Target sequence (O75874 whole entry R132H, stated change not applied): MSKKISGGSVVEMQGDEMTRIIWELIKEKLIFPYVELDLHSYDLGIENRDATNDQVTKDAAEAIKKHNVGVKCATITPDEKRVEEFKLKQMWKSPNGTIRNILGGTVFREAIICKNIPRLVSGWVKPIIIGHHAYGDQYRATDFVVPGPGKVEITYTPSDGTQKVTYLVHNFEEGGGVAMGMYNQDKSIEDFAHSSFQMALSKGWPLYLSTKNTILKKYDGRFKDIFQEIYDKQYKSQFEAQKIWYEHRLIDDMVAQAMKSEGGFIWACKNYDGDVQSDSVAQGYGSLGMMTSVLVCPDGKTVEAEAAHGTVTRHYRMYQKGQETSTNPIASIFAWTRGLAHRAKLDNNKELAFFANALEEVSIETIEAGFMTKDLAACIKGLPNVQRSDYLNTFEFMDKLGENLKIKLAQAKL
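IDH1-R132H (0.5 ug/mL) preincubated 30 min with compound, then NADPH (0.016 mM) and alpha-KG (2 mM) added; 80 min at RT, pH 7.5. Remaining NADPH coupled via diaphorase/resazurin to fluorescence (540/590 nm); concentration-response curves normalized to no-enzyme control.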
Active calls of the source: *; i = inactive; ? = inconclusive; . = no result given; ! = not active in a repeat; [ ] = remark or other dose. An excerpt weighted towards active compounds, which were near 2% of everything screened. Unless noted, calls come from the whole dose curve; as a rule, active = well fitted curve in the direction sought with a large enough effect; inconclusive = small, poorly fitted or top-dose-only effect, or another doubt; inactive = no such curve, though single readings can be large; an effect the other way counts as inactive or inconclusive.

SMILES	aSyn yeast inh	TDP-43 yeast inh	LDHA inh	Abeta yeast res	FUS yeast rescue	IDH1 R132H inh
Cc1ccc2c(c1)c(=O)c1ccccc1n2CCCC(=O)Nc1ccc(Cl)c(Cl)c1	.	7%	-4	i	i	-3%
COC(=O)/C(C#N)=C\c1cc(Br)c(O)c(OC)c1	.	.	5	.	.	.
Oc1ccc2cccc(O)c2c1	.	.	19	.	.	.
COC(=O)c1cccc(CN2C(=O)SC(Nc3ccc(Br)cc3)C2=O)c1 (stereo not given)	.	16µM*	-1	i	?	8%
COc1cc(Nc2ncnc3onc(-c4ccc(Cl)cc4)c23)cc(OC)c1	0%	17%	-9	i	i	8%
COc1ccc(-c2nc(CSCC(=O)N3CCc4ccccc4C3)c(C)o2)cc1OC	3%	?	5	i	i	2%
COc1cc(C(O)c2nc(-c3cccc(F)c3)cs2)ccc1F (stereo not given)	?	16µM*	-4	i	i	.
COc1cccc(Nc2nc(-c3ccc4c(c3)CCN4S(C)(=O)=O)cs2)c1	.	.	-6	.	.	.
O=C(CCc1c[nH]c2ccccc12)Nc1ccc(F)c(F)c1	.	.	4	.	.	.
COc1ccc2[nH]c(-c3ccccc3)cc2c1	1%	13µM*	-5	i	i	-3%
COc1ccc(CC(=O)N2CCN(c3cccc(C)c3C)CC2)cc1	-2%	11µM*	-7	i	i	1%
CCn1nc(C)c2c(-c3ccccc3)cc(=O)n(C(C)C(=O)NCc3cccc(OC)c3)c21 (stereo not given)	.	?	-2	i	i	-13%
NC(=O)C1CCN(C(=O)c2cc(-c3ccc(-c4ccccc4)cc3)nc3ccccc23)CC1	.	.	-4	.	.	.
COc1ccc2c(c1)-c1c(ssc1=S)C(C)(C)N2	2%	18µM*	1	i	i	8%
COc1ccc(NS(=O)(=O)c2cc(-c3n[nH]c(=O)c4ccccc34)ccc2C)cc1	.	.	10	.	.	.
O=C(Nc1ccc(N2CCCCC2)c2ccncc12)C1CCC1	.	.	84	.	.	.
Cc1sc2ncnc(N3CCC(C(=O)Nc4cc(Cl)ccc4Cl)CC3)c2c1C	-10%	11µM*	0	i	i	7%
CCCCNC(=S)N/N=C(/C)c1ccccn1	.	.	-9	.	.	.
CCCOc1ccc(F)cc1-c1cc(C(=O)Nc2cc(OC)ccc2OC)[nH]n1	-12%	5%	6	i	i	.
FC(F)(F)c1ccc(Cl)c(N/N=C/c2cccc3ccccc23)c1	.	.	13	.	.	.
CNC(=S)N1N=C(c2cccs2)CC1c1ccc(F)cc1 (stereo not given)	10%	10µM*	3	i	i	10%
O=C(N/N=C/c1cc([N+](=O)[O-])ccc1O)C1CCCCC1	4µM*	10%	8	i	i	2%
CCOc1ccccc1NC(=O)C(OC(=O)c1cnc(C)cn1)c1ccccc1 (stereo not given)	12%	18µM*	-2	?	i	-4%
CCOC(=O)Cc1c(-c2cccc(Cl)c2)nc2c3ccccc3ccn12	1%	13µM*	2	i	i	.
Cc1cccc(CSc2cccc3cccnc23)c1	2%	18µM*	0	i	i	6%
O=C(CCS(=O)(=O)c1nc(-c2cccs2)cc(C(F)(F)F)n1)Nc1cc(Br)ccc1O	?	18µM*	2	i	i	0%
CC(Oc1ccc(C=Nc2ccc(N3CCOCC3)cc2)cc1)C(=O)O (stereo not given)	.	.	28	.	.	.
COC(=O)c1ccc(OCC2c3cc(OC)c(OC)cc3CCN2C(=O)c2ccc(F)cc2)cc1 (stereo not given)	9%	35µM*	3	i	?	15%
CCOc1ccc2cc(/C=C/C(=O)c3ccco3)c(Cl)nc2c1	-1%	7.9µM*	0	i	i	4%
